Bioassay records: PubChem, Buhrlage Lab, Dana-Farber Cancer Institute and Novartis Institutes for BioMedical Research (Cambridge, Mass)
Sampled rows, rich in hits. Any-hit rate of the full collection: about 13%.
USP28 block = inhibitors of human USP28 deubiquitinase; Ubiquitin carboxyl-terminal hydrolase 28 (Homo sapiens), Q96RU2; purified USP28, Ub-rhodamine cleavage fluorescence, 30 min; inhibition, % at 25 µM; 47,000 tested, 3% active
USP8 inh = inhibitors of human USP8 deubiquitinase; Ubiquitin carboxyl-terminal hydrolase 8 (Homo sapiens), P40818; 47,000 tested, 4.2% active; purified USP8, Ub-rhodamine cleavage fluorescence, 30 min; inhibition, % at 20 µM
Target sequence (P40818 whole entry, looked up): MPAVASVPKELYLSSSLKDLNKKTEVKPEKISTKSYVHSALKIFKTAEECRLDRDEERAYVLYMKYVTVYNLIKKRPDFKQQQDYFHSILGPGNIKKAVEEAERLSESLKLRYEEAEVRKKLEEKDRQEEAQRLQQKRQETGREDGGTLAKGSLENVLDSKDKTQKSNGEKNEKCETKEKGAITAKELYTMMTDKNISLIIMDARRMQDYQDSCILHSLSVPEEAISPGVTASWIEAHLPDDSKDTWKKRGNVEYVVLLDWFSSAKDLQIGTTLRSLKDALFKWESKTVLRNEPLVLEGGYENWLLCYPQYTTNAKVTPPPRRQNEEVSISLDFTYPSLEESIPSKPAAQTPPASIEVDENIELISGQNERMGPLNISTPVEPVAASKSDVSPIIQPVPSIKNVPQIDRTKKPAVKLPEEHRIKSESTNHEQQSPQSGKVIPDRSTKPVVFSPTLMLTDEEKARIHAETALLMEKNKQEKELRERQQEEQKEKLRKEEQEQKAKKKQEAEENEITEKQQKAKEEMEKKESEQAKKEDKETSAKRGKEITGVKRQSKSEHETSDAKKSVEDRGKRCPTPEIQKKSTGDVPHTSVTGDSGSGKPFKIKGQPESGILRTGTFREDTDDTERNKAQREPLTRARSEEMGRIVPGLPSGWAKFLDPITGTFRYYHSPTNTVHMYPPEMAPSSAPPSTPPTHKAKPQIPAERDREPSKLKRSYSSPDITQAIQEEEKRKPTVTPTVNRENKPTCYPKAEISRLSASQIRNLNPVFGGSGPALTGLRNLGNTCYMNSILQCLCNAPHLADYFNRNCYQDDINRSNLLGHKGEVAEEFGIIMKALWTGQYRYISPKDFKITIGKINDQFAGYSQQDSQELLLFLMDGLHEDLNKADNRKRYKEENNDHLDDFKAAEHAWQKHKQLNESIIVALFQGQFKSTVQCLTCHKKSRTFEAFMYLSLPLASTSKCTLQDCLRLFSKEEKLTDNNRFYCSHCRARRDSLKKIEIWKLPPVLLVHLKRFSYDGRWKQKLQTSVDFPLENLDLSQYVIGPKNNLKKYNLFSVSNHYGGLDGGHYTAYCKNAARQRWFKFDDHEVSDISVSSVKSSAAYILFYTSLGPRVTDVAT
USP10 block = inhibitors of human USP10 deubiquitinase | Ubiquitin carboxyl-terminal hydrolase 10 (Homo sapiens), Q14694 | 47,000 tested, 1.1% active | purified USP10, Ub-rhodamine fluorescence, 60 min | inhibition, % at 20 µM
USP17 block = inhibitors of human USP17 deubiquitinase. inhibition, % at 50 µM. AID 1645855, 2021. purified USP17, Ub-rhodamine cleavage fluorescence, 3 h. 47,000 tested, 6.5% active. Ubiquitin carboxyl-terminal hydrolase 17-like protein 5 (Homo sapiens), A8MUK1
USP30 inh = inhibitors of human USP30 deubiquitinase; purified USP30, Ub-rhodamine cleavage fluorescence; AID 1645860, 2021; 47,000 tested, 5.3% active; inhibition, % at 25 µM; Ubiquitin carboxyl-terminal hydrolase 30 (Homo sapiens), Q70CQ3
* hit, by the source's call; i = inactive; . = no result shown. No stated cut-off is given here; in the data, active means inhibition above about 30%; inactive means the rest.

SMILES | USP28 block | USP8 inh | USP10 block | USP17 block | USP30 inh
CCCc1cc(C2CCCN2C(=O)c2cc(-c3ccccc3)no2)no1 (stereo unspecified) | 9 | 6 | 3 | 20 | 32*
NS(=O)(=O)c1ccc(CCNC(=O)CSc2nc3ccccc3c(=O)n2CCC(=O)N2CCN(c3ccccc3)CC2)cc1 | 2 | 20 | 9 | 6 | 11
COCCN1CCS(=O)(=O)c2c(Cl)c(F)nc(Oc3ccccc3F)c21 | 5 | 53* | 0 | 49* | -4
CC1CCC(NC(=O)c2ccc3c(=O)n(CCc4ccccc4)c(=O)[nH]c3c2)CC1 (stereo unspecified) | -4 | -2 | 3 | 0 | 11
COc1cccc(CNC(=O)c2ccc3c(=O)nc4c(-c5cccc(C)c5)n[nH]n4c3c2)c1 | -28 | 43* | 5 | -56 | -68
O=C(CCCn1c(=O)[nH]c2cc(Cl)ccc2c1=O)N1CCc2ccccc2C1 | 5 | 69* | 4 | 55* | 26
COc1cc(OC)c(Nc2nc(Cc3ccccc3)nc3sc(C)c(C)c23)cc1Cl | 7 | 18 | -1 | 12 | 14
Nc1c(C(=O)NCC2CCCO2)nnn1-c1ccccc1Cl (stereo unspecified) | 10 | 32* | 2 | 17 | 28
Cc1nc(Nc2nnc(C)s2)cc(C2CCCN2)n1 (stereo unspecified) | -5 | -39 | 4 | -5 | 1
Cc1ccc(-n2nnc(C(=O)NCC3CCCO3)c2N)c(C)c1 (stereo unspecified) | 2 | 10 | 0 | 5 | 0
COc1ccc(-c2cc(C(=O)NC3CCCc4ccccc43)[nH]n2)cc1 (stereo unspecified) | 28 | 17 | 2 | . | 25
O=C(Cc1cc(-c2ccc(F)cc2)on1)Nc1ccccc1C(F)(F)F | -19 | 11 | -9 | 39* | -54
CC(C)c1ccc(OCC(=O)NCC2(N3CCN(C)CC3)CCCCC2)cc1 | 16 | -4 | 0 | -2 | 30*
CC1=C(c2ccc(F)cc2)S(=O)(=O)NC1=NCC(=O)Nc1cccc(F)c1 | 17 | 7 | 1 | 41* | 58*
COC(=O)c1ccc(O)c2oc3cc(C)cc(O)c3c(=O)c12 | -8 | -82 | -5 | 10 | -83
CCC(=O)Oc1ccc(-n2nnnc2C2(Nc3ccc(NC(C)=O)cc3)CCCCC2)cc1 | 9 | 5 | 1 | -6 | 5
Cc1cc(C(=O)NC2(O)C(=O)c3ccccc3C2=O)n(C)n1 | 23 | 82* | 38* | 94* | 36*
Cc1cccc(NC(=O)CC2C(=O)N(Cc3cccnc3)c3nc4ccccc4n32)c1 (stereo unspecified) | -14 | -13 | 0 | -16 | -7
O=C(Nc1ccccc1C(=O)OCc1cc(=O)n2ccsc2n1)c1ccc(F)cc1 | -24 | -5 | -3 | -8 | -188
O=C1COc2ccc(C(=O)c3ccccc3C(=O)NC3CC3)cc2N1 | . | 3 | 5 | 4 | .
CCc1ccc(-n2c(C)cc(/C=C3\C(=N)N4N=CSC4=NC3=O)c2C)cc1 | -136 | 62* | 40* | 46* | -433
Cc1cc(C)cc(NC(=O)N2CCC(c3nnc(-c4ccccc4)o3)CC2)c1 | 14 | 13 | 4 | 14 | 35*
O=C(Nc1ccc(F)cc1)c1c(O)c2cnn(Cc3ccccc3)c2[nH]c1=O | 3 | 42* | 6 | 0 | -1
CN(C)c1ncc(-c2ccccc2F)c(C2CCCNC2)n1 (stereo unspecified) | 8 | 9 | 0 | 10 | 20
O=C(COC(=O)c1ccc(Cl)s1)c1ccc2[nH]c(=O)[nH]c2c1 | 6 | 32* | 11 | 42* | -26
SMILES | USP28 block | USP8 inh | USP10 block | USP17 block | USP30 inh
COc1cccc(CNC(=O)c2cnc3sc4c(n3c2=O)CCC4)c1 | -1 | -11 | 0 | -9 | -55
CCOC(=O)N1CCC(NCc2c(C(=O)O)n(Cc3ccc(C)cc3)c3ccccc23)CC1 | 3 | -5 | -1 | 11 | 0
O=C(Cn1cnc2ccccc21)Nc1ccc2c(c1)CCC2 | 27 | 15 | -1 | 32* | 53*
O=C(NC1CCN(Cc2ccccc2)CC1)C1CCCN(S(=O)(=O)N2CCOCC2)C1 (stereo unspecified) | -10 | -2 | -3 | -9 | 0
O=C(Nc1ccc(N2CCOCC2)cc1)c1cc(=O)[nH]c2ccccc12 | 9 | 24 | 8 | 60* | 9
Cc1cccc(NC(=O)C(=O)NCC(c2cccnc2)N2CCc3ccccc3C2)c1 (stereo unspecified) | 7 | 61* | -5 | 25 | -18
Cc1nc(-c2ccccc2)sc1C(=O)Nc1ccc2c(c1)OCCO2 | 50* | 9 | 9 | 11 | 17
CCC(=O)Nc1c(C)noc1/C=C\c1ccc(S(=O)(=O)Nc2c(C)cccc2C)cc1 | 2 | 15 | 6 | 4 | 11
Cn1c(N)c(C(=O)CSc2nnc(COc3ccc(Cl)cc3)n2Cc2ccccc2)c(=O)n(C)c1=O | 8 | 9 | -1 | 20 | 22
Cc1ccc(C(C(=O)NC2CCCCC2)N(C(=O)CCCC(=O)Nc2ccccn2)c2ccc(C)cc2C)cc1 (stereo unspecified) | 5 | -3 | 2 | 49* | 27
CCN1CCN(c2ccc(NC(=O)COc3ccccc3C)cc2)CC1 | -16 | -11 | -10 | -12 | -60
O=S(=O)(Nc1ccccc1Oc1ccccc1)c1ccccc1C(F)(F)F | 17 | 10 | 15 | 27 | 31*
CC(=O)C1=C(C)Nc2nc3ccccc3n2C1c1ccco1 (stereo unspecified) | -28 | -10 | -6 | 27 | -417
COc1ccc2[nH]c(C(=O)N(Cc3ccccn3)Cc3ccccn3)cc2c1 | 1 | 81* | -6 | 44* | -7
Clc1ncc(CN2CCc3ccccc3C2)s1 | 38* | 35* | 2 | 12 | 0
O=C(c1ccc(Cn2c(=O)[nH]c3ccccc3c2=O)cc1)N1CCN(c2ccc(F)cc2)CC1 | 18 | 1 | 8 | 10 | 48*
Cc1cc(C)c2nc(N3CCCC(C(=O)NCc4ccccc4C)C3)sc2c1 (stereo unspecified) | 19 | 27 | 4 | 33* | 19
O=C(Nc1cccc(Br)c1)c1cccc(N2CCCCS2(=O)=O)c1 | -1 | 5 | 1 | -9 | -16
Cc1ccc(CNC(=O)c2nc(-c3ccc4c(c3)OCC(=O)N4C)no2)cc1 | -10 | 5 | 8 | 19 | 41*
O=C1CC(c2ccc(C(F)(F)F)cc2)c2c(nc(-c3ccccc3)[nH]c2=O)N1 (stereo unspecified) | 5 | 65* | 2 | 6 | 14
